Values without a mark were called inactive. Activity calls are given as the source filed them. Calls come from the whole dose curve; as a rule, active = well fitted inhibition curve with a large enough effect; inconclusive = small, poorly fitted or top-dose-only effect; inactive = flat fitted curve, though single readings scatter.
Target: Luciferin 4-monooxygenase (Photinus pyralis) (UniProt P08659)
Assay: Primary firefly luciferase (FLuc) qHTS assay for identification of artifact compounds. (AID 1845220); note: nearly all actives have a fitted effect of over 60% in size;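 for activity change, negative = inhibition: plate controls were DMSO vehicle for no effect and no enzyme for full effect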
Settings: purified firefly luciferase, luminescence, 5 min; series mostly up to 54.1 µM; activity change, negative = inhibition: at the top concentration
In short: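 FLuc 10 nM; luciferin 10 uM; ATP 10 uM; Tris-acetate pH 7.6, Mg-acetate 10 mM; 15 min RT preincubation; 5 min reaction; luminescence.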
Potency is the fitted concentration of half-maximal effect.

SMILES	outcome	activity change, negative = inhibition	Potency
CC(C)Nc1cc(C(F)(F)F)cc2nc(NC(=O)c3cccnc3)nn12	inactive		
Cc1cn(-c2cc(NC(=O)c3ccc(C)c(Nc4nccc(-c5cccnc5)n4)c3)cc(C(F)(F)F)c2)cn1		-6.72%	
c1nc2nc(Nc3ccc(N4CCOCC4)cc3)nc(NC3CCCCC3)c2[nH]1	inactive [at 25.7 µM]		
Cc1c(Cn2c(C)nc3c(C(=O)O)cc(N4CCOCC4)cc32)cccc1C(F)(F)F	inactive		
COc1ccc(-c2cc3c(C)nc(N)nc3n(C3CCC(OCCO)CC3)c2=O)cn1 (centres undefined)		0.848%	
CCCCCN(CCC12CC3CC(CC(C3)C1)C2)C(=O)NCCCc1ccncc1		1.6%	
COC(=O)Nc1ccc(-c2nc(N3CCOCC3)c3cnn(C4CCN(Cc5cccnc5)CC4)c3n2)cc1		-2.42%	
Cc1cnc(Nc2ccc(F)cc2Cl)nc1-c1c[nH]c(C(=O)N[C@H](CO)c2cccc(Cl)c2)c1	inactive		
NCC(=O)Nc1ccc(-n2nc(C(F)(F)F)cc2-c2ccc3c(ccc4ccccc43)c2)cc1	inactive		
Cc1cn2cc(C(=O)N(C)CCO)cc(N[C@@H]3CCOc4cccc(C)c43)c2n1		-5.66%	
CCc1c2c(nc3ccc(O)cc13)-c1cc3c(c(=O)n1C2)COC(=O)[C@]3(O)CC		-9.47%	
Nc1nc(Nc2ccc(S(N)(=O)=O)cc2)nn1C(=O)c1c(F)cccc1F		0.636%	
C[C@@H]1COC(Nc2ccc3ncnc(Nc4ccc(OCc5nccs5)c(Cl)c4)c3c2)=N1			19 µM (active)
N#CCNC(=O)c1ccc(-c2ccnc(Nc3ccc(N4CCOCC4)cc3)n2)cc1		-18.7%	
CC(=O)Nc1nc(C)c(-c2ccc(Cl)c(S(=O)(=O)NCCO)c2)s1	inactive		
Clc1ccc2ncc(-c3cccc(NC4CNC4)n3)n2c1	inactive		
COC(=O)Nc1nc2ccc(C(=O)c3ccc(F)cc3)cc2[nH]1	inactive		

SMILES	outcome	activity change, negative = inhibition	Potency
COc1cc2c(Oc3ccc(NC(=O)C4(C(=O)Nc5ccc(F)cc5)CC4)cc3F)ccnc2cc1OCCCN1CCOCC1	inactive		
Cc1cc(Nc2cc(CN3CCOCC3)c3nc(C)c(Cc4ccc(Cl)cc4F)n3n2)n[nH]1		1.97%	
CNc1nccc(-c2cccnc2Oc2cc(C(=O)Nc3cccc(C(F)(F)F)c3)ccc2C)n1	inactive		
CC(C)c1nn(-c2c(Cl)cccc2Cl)c2nc(Cc3ccc(OCCO)cc3)[nH]c(=O)c12		3.67%	
CC1(O)CC(c2nc(-c3ccc4ccc(-c5ccccc5)nc4c3)c3c(N)nccn23)C1 (centres undefined)		4.07%	
CC(=O)Nc1sc2c(c1-c1nc3ccccc3s1)CNC2		-2.5%	
Cn1c2ccccc2c2c3c(c4c5ccccc5n(CCC#N)c4c21)CNC3=O		-1.99%	
Clc1cccc(-c2nnnn2Cc2cccnc2)c1Cl		-1.36%	
CC[C@@H]1C(=O)N(C)c2cnc(Nc3ccc(C(=O)NC4CCC(N5CCN(CC6CC6)CC5)CC4)cc3OC)nc2N1C(C)C (some centres undefined)			inactive
COc1cc2c(Oc3ccc4[nH]c(C)cc4c3F)ncnc2cc1OCCCN1CCCC1	inactive		
CC(C)(C)c1cc(NC(=O)Nc2ccc(-c3cn4c(n3)sc3cc(OCCN5CCOCC5)ccc34)cc2)no1		-22.9%	
C=CC(=O)N1CCC[C@@H](n2nc(-c3ccc(Oc4ccccc4)cc3)c3c(N)ncnc32)C1		0.0789%	
CC(C)c1cnn2c(NCc3ccccc3)cc(N[C@@H](CO)[C@H](O)CO)nc12		1.98%	
Cc1[nH]nc2ccc(-c3cncc(OC[C@@H](N)Cc4ccccc4)c3)cc12		-4%	
CCCCOc1c(C(=O)c2c(F)cc(C)cc2F)cnc2n[nH]cc12		4.5%	
Cc1nc(N)ncc1-c1nc(N2CCOCC2)c2sc(C(C)(C)O)cc2n1		-2.81%	
COc1cc(C)c(Sc2cnc(NC(=O)c3ccc(CNC(C)C(C)C)cc3)s2)cc1C(=O)N1CCN(C(C)=O)CC1 (centres undefined)	inactive		

From PubChem BioAssay (NCATS)
